Test results published in PubChem BioAssay (NCI).
About 79,000 compounds went through this panel and 15% of them were active in at least one assay; those are over-represented in the sample as a whole. Rule as the data show it: active = growth inhibition above about 70%; inactive = the rest.

Columns and labels:
[1] = NCI Yeast Anticancer Drug Screen. Data for the rad50 strain (AID 155);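 also: 0% = growth of vehicle-only cultures of the same strain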; conditions: S. cerevisiae rad50 strain growth inhibition; at 50.0 µM; active compounds read high
Outline: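 DNA repair mutant yeast, compound exposure, growth read-out; inhibition is taken relative to vehicle.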

[2] = NCI Yeast Anticancer Drug Screen. Data for the mec2-1 strain (AID 157); conditions: S. cerevisiae mec2-1 strain, at 50.0 µM, active compounds read high
Outline: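 Strain: mec2-1 (DNA repair/cell cycle alteration). Compound exposure, then growth measured; inhibition expressed relative to vehicle.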

[3] = NCI Yeast Anticancer Drug Screen. Data for the sgs1 mgt1 strain (AID 161);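 also: 0% = growth of cultures given vehicle only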; conditions: S. cerevisiae sgs1 mgt1 strain, at 50.0 µM, active compounds read high
Outline: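 Genetically altered yeast, compound exposure, growth inhibition relative to vehicle.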

[4] = NCI Yeast Anticancer Drug Screen. Data for the cln2 rad14 strain (AID 165);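 also: 0% = growth equal to vehicle treated cultures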; conditions: S. cerevisiae cln2 rad14 strain, at 50.0 µM, active compounds read high
Outline: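 Compounds are applied to the cln2 rad14 yeast strain, and growth is then compared with that of vehicle-treated cultures to give inhibition.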

[5] = NCI Yeast Anticancer Drug Screen. Data for the bub3 strain (AID 167); conditions: S. cerevisiae bub3 mutant strain, at 50.0 µM, active compounds read high
Outline: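 In this screen, a yeast mutant lacking normal mitotic checkpoint function is challenged with compound. Relative growth versus vehicle gives the inhibition value.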

[6] = NCI Yeast Anticancer Drug Screen. Data for the mlh1 rad18 strain (AID 175); conditions: S. cerevisiae mlh1 rad18 strain growth inhibition; at 50.0 µM; active compounds read high
Outline: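 Read-out is yeast growth inhibition, calculated against vehicle-only controls. The compound was applied to a strain engineered with DNA damage repair alterations.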

Measured: growth inhibition

Cc1c(Br)cc(C(=O)O)c(O)c1Br
inactive: [1] -4.95% | [2] 2.05% | [3] 19.6% | [4] -29.2% | [5] -26.6% | [6] 3.05%

Cc1ccc(N=Nc2ccc(N(C)C)cc2)cc1
inactive: [1] 18.6% | [2] -8.05% | [3] -16.6% | [4] -51.6% | [5] -6.2% | [6] 14.7%

Cc1c(-c2coc(-c3ccc(Cl)cc3)n2)c(=O)n(-c2ccccc2)n1C
inactive: [1] -7.85% | [2] -43.2% | [3] -22.1% | [4] -9.9% | [5] 7.4% | [6] -6.6%

CC12CCC(/C(=N/O)C1=O)C2(C)C (stereo not given)
inactive: [1] 2.15% | [2] -2.15% | [3] 1.1% | [4] -74.5% | [5] -1.8% | [6] 4.25%

CS(=O)(=O)OC[C@@H]1C2CCC(C2)[C@@H]1COS(C)(=O)=O
inactive: [1] -8.45% | [2] -12.8% | [3] 1.5% | [4] -52.8% | [5] -3.5% | [6] -14.2%

CCCC(NC(=O)CN)C(=O)O (stereo not given)
inactive: [1] 14.8% | [2] 19.1% | [3] 2% | [4] -50% | [5] -29.4% | [6] 6.5%

Cc1cc(N)ccc1N=Nc1ccc(S(=O)(=O)CCOS(=O)(=O)O)cc1
inactive: [1] 10.9% | [2] -7.5% | [3] -6.8% | [4] -4.65% | [5] -37.1% | [6] -74.7%

CCC1CC2CCC(c3cc4c(cc3OC)N(C)C3C(O)(C(=O)OC)C(OC(C)=O)C5(CC)C=CCN6CCC43C65)c3[nH]c4ccccc4c3CCN(C1)C2 (stereo not given)
inactive: [1] 2.65% | [2] 6.65% | [3] 12.4% | [4] -1% | [5] -3.35% | [6] 18.9%

Cn1c(NC(=O)C(=O)NC23CC4CC(CC(C4)C2)C3)nc2ccccc21
inactive: [1] -1.9% | [2] -11.4% | [3] -9.7% | [4] 5.8% | [5] -7.25% | [6] 8.55%

CN(C)C(=O)Nc1cccc(OS(=O)(=O)N(C)C)c1
inactive: [1] 5.4% | [2] 26.1% | [3] 23.2% | [4] -18.6% | [5] 22.9% | [6] 12.6%

CN(C)CCCN1c2ccccc2Sc2ccc3ccccc3c21
inactive: [1] -0.35% | [2] -3.45% | [3] -43% | [4] -25.9% | [5] 8.95% | [6] 14.8%

COc1cc(Br)c(C=Nc2cccc3cc(OC)c(OC)cc23)cc1OC
inactive: [1] -0.9% | [2] -14.3% | [3] -9.9% | [4] 20.4% | [5] -27.1% | [6] -15.9%

COc1ccc2ccccc2c1C1/C(=N/O)CCc2ccccc21 (stereo not given)
inactive: [1] 30.4% | [2] 15.2% | [3] 12.2% | [4] -37.3% | [5] 10.6% | [6] 14.7%

N#C/C(=C/c1cccc(Oc2ccccc2)c1)c1ccccc1
inactive: [1] 11.7% | [2] -28.2% | [3] -0.55% | [4] -1.5% | [5] -23.1% | [6] -14.4%

COc1ccc(/C=C2\Cc3ccccc3C2=O)cc1OC
inactive: [1] -0.05% | [2] -10.2% | [3] -9.85% | [4] 8.25% | [5] -25.4% | [6] -1.5%

O=C1c2cc3c(-c4ccccc4)oc(-c4ccccc4)c3cc2C(=O)c2c(O)ccc(O)c21
inactive: [1] 1.2% | [2] -7.15% | [3] -20.6% | [4] -4.7% | [5] -5.75% | [6] 5.5%

CCCCOC(=O)NC(Nc1ccc(S(=O)(=O)Nc2ccc(OC)nn2)cc1)(C(F)(F)F)C(F)(F)F
inactive: [1] -8.25% | [2] -1.5% | [3] -10.1% | [4] 5% | [5] -9.55% | [6] 2.95%

COc1cc(OC)c(NC2=CC(c3ccc(Cl)cc3)OC2=O)cc1Cl (stereo not given)
inactive: [1] 27.3% | [2] 1.85% | [3] 12.8% | [4] -3.6% | [5] 1.4% | [6] 17.8%

Cc1ncnc(N)c1N
inactive: [1] 18.3% | [2] 14.2% | [3] 8.95% | [4] 26.1% | [5] 18.1% | [6] 2.8%

COc1ccc(OC)c(C(O)P(=O)(c2ccccc2)c2ccccc2)c1 (stereo not given)
inactive: [1] 12.5% | [2] 1.65% | [3] 31.4% | [4] 12.2% | [5] 27.1% | [6] 27.2%
